Experimental findings from the supplement of paper PMC6555819 are described below.

Holding throughout (experiment): PBM binding z-score (relative to random genomic background probes); higher = stronger binding; sequences stand for … in GC…GCGATTGACAGCGTAGAATGAAGG
Assay [1] relates to FXR:RXRa (NR concentration 270 nM, RXRa partner concentration 90 nM). In a few lines:
(§1)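 Custom Agilent 4×180K protein-binding microarrays carried double-stranded probes. Their 34-nt variable regions held direct-repeat seeds, single-nucleotide variants, half-site ablations and random human genomic background sequences. Arrays were incubated 1 h with ligand-free nuclear receptor dimers in PBS pH 7.4, 2% milk, 0.02% Triton X-100, 1 mM DTT, 0.2 mg/mL BSA and 0.4 mg/ml salmon testes DNA. Antibodies against each partner (one per run) detected binding, and scanned fluorescence was regression-normalized. Binding z-scores use random background probes as reference.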

Assay [2] concerns LXRa:RXRa (NR concentration 270 nM, RXRa partner concentration 90 nM). In a few lines:
as §1

The subject of assay [3] is LXRa homodimer (NR concentration 270 nM). The method, boiled down: as §1
Assay [4] has as its system LXRb:RXRa (NR concentration 270 nM, RXRa partner concentration 90 nM). In a few lines:
as §1

The test system of assay [5] is LXRb homodimer (NR concentration 270 nM). In a few lines: as §1
Assay [6] deals with PPARa:RXRa (NR concentration 270 nM, RXRa partner concentration 90 nM). In a few lines:
as §1

The subject of assay [7] is PPARg:RXRa (NR concentration 180 nM, RXRa partner concentration 90 nM). The method, boiled down:
as §1

The test system of assay [8] is PPARg:RXRa 270nM:90nM, anti-RXR (NR concentration 270 nM, RXRa partner concentration 90 nM). In a few lines: as §1
Assay [9] has as its system PPARg:RXRa 30nM:10nM, anti-RXR (NR concentration 30 nM, RXRa partner concentration 10 nM). In a few lines:
as §1

Assay [10] has as its system PPARg:RXRa 90nM:30nM, anti-RXR (NR concentration 90 nM, RXRa partner concentration 30 nM). In a few lines: as §1
Assay [11] concerns PPARg:RXRa DBDmut IVT, anti-RXR (DBD mutation: RXRa K156A/R161A, NR concentration 270 nM, RXRa partner concentration 90 nM). In a few lines:
as §1

The test system of assay [12] is PPARg:RXRa IVT, anti-PPARg (NR concentration 270 nM, RXRa partner concentration 90 nM). The method, boiled down:
as §1

In assay [13] the test system is PPARg DBDmut:RXRa IVT, anti-PPARg (DBD mutation: PPARg1 K132A/R137A, NR concentration 270 nM, RXRa partner concentration 90 nM). The method, boiled down:
as §1

In assay [14] the test system is PPARg DBDmut IVT, anti-PPARg (DBD mutation: PPARg1 K132A/R137A, NR concentration 270 nM). In a few lines: as §1
The subject of assay [15] is PPARg homodimer (NR concentration 180 nM). In a few lines:
as §1

The test system of assay [16] is PXR:RXRa (NR concentration 270 nM, RXRa partner concentration 90 nM). In a few lines: as §1
For assay [17], the system named is PXR homodimer (NR concentration 270 nM). The method, boiled down: as §1
For assay [18], the system named is RARa:RXR (NR concentration 270 nM, RXRa partner concentration 90 nM). The method, boiled down:
as §1

The subject of assay [19] is RARa homodimer (NR concentration 270 nM). In a few lines:
as §1

Assay [20] relates to RARb:RXRa (NR concentration 270 nM, RXRa partner concentration 90 nM). The method, boiled down: as §1

GCTGCTAGGTCAGGCTGGTCAGCTAACGGGTACG: the PBM binding z-score is 0.826 in assay [1]; 0.306 in [2]; -0.725 in assay [3]; -0.222 in assay [4]; -1.11 in assay [5]; 1.3 in assay [6]. Besides, the PBM binding z-score in assay [7] was 0.457; in assay [8] it was 0.956; in assay [9] it was -0.364; in [10] it was -0.0747; in assay [11] it was 3.75; in assay [12], 2.35. For the same sequence, the PBM binding z-score is -1.05 in [13]; -1.02 in assay [14]; -0.17 in [15]; -0.0298 in assay [16]; -0.747 in [17]; 0.0805 in [18]. The PBM binding z-score is -0.715 in [19] and 3.35 in assay [20].

For the sequence ATATGTAGGTTACATCCGGGTCCTTCAGGCTATG, the PBM binding z-score in [1] turned out to be 0.21; in assay [2], 1.72; in assay [3], 0.152; in [4], 0.684; in assay [5] it was 0.758; in assay [6], 3.17. The PBM binding z-score came to 5.07 in assay [7]; 4.1 in [8]; 2 in assay [9]; 3.63 in [10]; 7.33 in assay [11]; 7.38 in assay [12]. Further, the PBM binding z-score in [13] was determined as 2.34; in assay [14] it was 1.87; in [15], 0.864; in assay [16], 0.482; in assay [17], 0.298; in assay [18], 0.744. Further, the PBM binding z-score in assay [19] turned out to be 0.322; in assay [20], 0.999.

For GCTAGCAGGCCATTTGGGTCAGTCAATGACGGGC, the PBM binding z-score in assay [1] was -0.0631; in assay [2], -0.302; in assay [3], -0.489; in [4], -0.399; in assay [5], -1.6; in assay [6], 0.666. Besides, the PBM binding z-score is 0.221 in assay [7]; -0.137 in assay [8]; -0.663 in [9]; -0.371 in assay [10]; 1.4 in assay [11]; 1.05 in assay [12]. The PBM binding z-score in [13] is -0.511; in [14], -1.16; in assay [15], -0.0651; in [16], -0.047; in assay [17], 0.065; in assay [18], 0.213. For the same sequence, the values for the PBM binding z-score in assay [19] and in [20] were -1.59 and 1.12, respectively.

In the case of CGTCCAAGCTCAATGCTAGGTCAGTGAAAGCATT, the PBM binding z-score in [1] was -0.232; in [2] it was -0.0286; in assay [3], 0.428; in assay [4] it was -0.0522; in [5], -0.887; in [6], 0.167. Moreover, the PBM binding z-score in assay [7] was -0.576; in assay [8], -0.605; in [9], -0.752; in assay [10] it was -0.627; in assay [11], 0.189; in [12] it was 0.0626. The PBM binding z-score was -1.2 in [13]; -1.34 in assay [14]; -0.137 in assay [15]; 0.0332 in assay [16]; -0.275 in assay [17]; 0.319 in [18]. In addition, the PBM binding z-score is -0.477 in assay [19] and 0.961 in assay [20].

TCATATAGGTAAATGGTGAAAGTCGGTGTGGTAA: the PBM binding z-score in [1] is 0.818; in assay [2], 1.03; in [3] it was 0.217; in assay [4], 0.846; in assay [5], -0.047; in [6] it was 1.6. For the same sequence, the PBM binding z-score was determined as 1.54 in [7]; 3.44 in assay [8]; 4.15 in assay [9]; 3.96 in [10]; 3.92 in assay [11]; 2.4 in [12]. In addition, the PBM binding z-score in assay [13] came out at 0.569; in [14], 0.625; in [15] it was 1.49; in [16] it was 0.445; in [17], 0.609; in [18] it was 0.554. The figures for the PBM binding z-score in assay [19] and in [20] were 1.52 and 0.243, respectively.

TTACCAAGGTGTGCTGAGGTCGTTGATCCAACTC: the PBM binding z-score was 0.714 in assay [1]; 0.293 in assay [2]; -0.284 in assay [3]; 0.587 in assay [4]; -0.354 in assay [5]; 0.88 in assay [6]. Also, the PBM binding z-score was -0.381 in assay [7]; 0.606 in [8]; -0.307 in assay [9]; 0.00377 in assay [10]; -0.56 in assay [11]; 0.137 in [12]. Moreover, the PBM binding z-score is -0.549 in assay [13]; -0.745 in assay [14]; 0.0378 in [15]; 2.18 in assay [16]; 0.694 in assay [17]; 1.18 in assay [18]. The PBM binding z-score in assay [19] is -0.699; in [20], 0.629.

As to ACTAGCAGGCCAAGGGTCACACAAGATTAGTCCG, the PBM binding z-score in assay [1] was 3.44; in assay [2], 3.18; in assay [3], 0.449; in [4], 3.38; in assay [5] it was -0.147; in [6] it was 4.88. Also, the PBM binding z-score amounted to 8.73 in assay [7]; 6.99 in [8]; 6.3 in assay [9]; 7.72 in assay [10]; 1.49 in [11]; 4.04 in assay [12]. The PBM binding z-score in [13] is -0.112; in assay [14], -0.266; in assay [15], 1.49; in assay [16] it was 3.56; in assay [17], 0.101; in assay [18] it was 4.6. Besides, the results for the PBM binding z-score in assay [19] and in [20] were 0.267 and 3.76, respectively.
